Records with an inconclusive call do not appear. Activity calls are given as the source filed them. Calls follow the shape of the dose curve; as a rule, active = well fitted curve in the direction sought with a large enough effect; inconclusive = small, poorly fitted or top-dose-only effect, or another doubt; inactive = no such curve, though single readings can be large; an effect the other way counts as inactive or inconclusive.
Each compound was assayed against Furin (Homo sapiens) (UniProt P09958) (assay: Furin counterscreen qHTS for Zika virus inhibitors (AID 1347149;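 as to activity change, negative = inhibition: purified recombinant full-length human furin enzyme at 5 nM; fluorescence gain from furin cutting a BOC-RVRR-AMC peptide substrate over 15 min; top concentration of the series differs between compounds; plate controls were no-inhibitor control for no effect and no-enzyme control for full effect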)). Details: furin enzymatic counterscreen, fluorogenic substrate; series mostly up to 114 µM; activity change, negative = inhibition: at the top concentration.
Furin (Homo sapiens), sequence (P09958 whole entry, looked up): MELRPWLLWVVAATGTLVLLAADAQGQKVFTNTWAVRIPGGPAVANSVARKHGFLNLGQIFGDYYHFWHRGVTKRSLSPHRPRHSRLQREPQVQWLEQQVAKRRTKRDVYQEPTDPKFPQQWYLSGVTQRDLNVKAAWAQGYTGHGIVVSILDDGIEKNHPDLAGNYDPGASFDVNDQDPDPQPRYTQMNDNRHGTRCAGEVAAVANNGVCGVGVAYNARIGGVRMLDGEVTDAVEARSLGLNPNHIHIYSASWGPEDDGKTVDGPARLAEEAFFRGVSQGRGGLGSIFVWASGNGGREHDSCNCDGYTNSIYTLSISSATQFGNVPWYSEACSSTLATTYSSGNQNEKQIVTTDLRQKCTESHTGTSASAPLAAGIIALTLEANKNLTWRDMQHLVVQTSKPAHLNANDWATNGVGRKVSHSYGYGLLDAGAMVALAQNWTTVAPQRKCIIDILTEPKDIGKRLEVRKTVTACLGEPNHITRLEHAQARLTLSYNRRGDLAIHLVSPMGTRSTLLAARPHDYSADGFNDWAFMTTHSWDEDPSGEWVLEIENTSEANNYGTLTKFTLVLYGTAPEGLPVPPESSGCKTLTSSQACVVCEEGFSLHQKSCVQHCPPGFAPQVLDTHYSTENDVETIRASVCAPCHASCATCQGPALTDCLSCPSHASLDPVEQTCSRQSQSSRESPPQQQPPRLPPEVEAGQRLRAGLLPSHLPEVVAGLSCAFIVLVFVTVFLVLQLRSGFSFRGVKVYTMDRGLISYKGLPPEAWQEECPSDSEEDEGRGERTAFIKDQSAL
Procedure, shortened: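 Fluorogenic cleavage of BOC-RVRR-AMC (2 microM final, Km ~15 µM) was monitored (ex 340, em 450 nm) at 37C after 15 min RT preincubation of 5 nM furin with compounds in HEPES pH 7.0 buffer with CaCl2 and Triton X-100. Percent inhibition was fitted to a 4-parameter Hill curve.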
With `Oc1cccc(-c2c3nc(c(-c4cccc(O)c4)c4ccc([nH]4)c(-c4cccc(O)c4)c4nc(c(-c5cccc(O)c5)c5ccc2[nH]5)CC4)C=C3)c1` the “activity change, negative = inhibition” value was 11.3% (inactive). `CC#C[C@@H](CC(=O)O)c1ccc(OCc2cccc(-c3ccc(C(F)(F)F)cc3)c2)cc1` was tested, and the Potency was 24.1 µM (active). With `CC(C)C[C@H](C(=O)O)c1cc(-c2ccc(C(F)(F)F)cc2)cc(-c2ccc(C(F)(F)F)cc2)c1` the Potency was 17.5 µM (active). For `O=C(Nc1ccc(/C=C/c2ccc(NC(=O)c3cc(S(=O)(=O)O)c4cccnc4c3O)cc2S(=O)(=O)O)c(S(=O)(=O)O)c1)c1cc(S(=O)(=O)O)c2cccnc2c1O`, the Potency was 46.9 µM (active). For `COc1ccc(-c2ccccc2)cc1NS(=O)(=O)c1cc(Cl)cc(Cl)c1O`, the Potency was 30.4 µM (active). With `CC#C[C@@H](CC(=O)O)c1ccc(OCc2ccc(CN3CCC4(C=Cc5ccccc54)CC3)s2)cc1` the “activity change, negative = inhibition” value was -9.43% (inactive). `CCCCCc1ccc(/C=C/C(=O)Nc2cc(Cl)ccc2C(=O)O)cc1` was tested, and the Potency was 39.3 µM (active). For `O=C(O)c1cccc(-c2ccc(-c3cn(C(=O)N4CCCCC4Cc4ccccc4)nn3)cc2)c1` (centres undefined), the Potency was 55.5 µM (active). With `CCC(CC)(NC(=O)C(C)C)C(=O)N[C@@H](CCCN=C(N)N)C(=O)NC1(C(=O)NC(c2ccc(F)cc2)c2ccc(F)cc2)CCCC1` the “activity change, negative = inhibition” value was 0.371% [at 57.5 µM] (inactive). For `Cc1noc(-c2ccc(-c3ccc(CC(=O)O)cc3)cc2)c1NC(=O)O[C@H](C)c1ccccc1Cl`, the Potency was 69.8 µM (active). With `CC(O)(C(=O)O)C1CCC2(C)C1CCC1(C)C2CCC2C3(C)CCC(O)C(C)(COC4OC(CO)C(O)C(O)C4O)C3CCC21C` (centres undefined) the “activity change, negative = inhibition” value was 18.6% [at 36.2 µM] (inactive). `O=C(Nc1ccc(-c2ccc(Cl)c(Cl)c2)cc1)C1=C(O)c2ccccc2S(=O)(=O)N1` was tested, and the “activity change, negative = inhibition” value was 94.2% (inactive). For `N#Cc1ccc(N2N=C3c4ccc(C(=O)O)cc4CC[C@@H]3[C@@H]2C2CCCC2)cc1Cl`, the “activity change, negative = inhibition” value was 949% (inactive). In the case of `CCCCCCCOc1cc2c(cc1/C(C)=C/c1ccc(C(=O)O)cc1)C(C)(C)CCS2(=O)=O`, the Potency is reported as 55.5 µM (active). With `O=C(O)c1cc(N(Cc2ccc(C3CCCCC3)cc2)C(=O)c2ccc(Oc3ccccc3)cc2)ccc1O` the Potency was 15.6 µM (active).

The compounds below were run on Zika virus NS2B-NS3 protease (linked construct) (assay: Confirmatory screen NINDS AMC qHTS for Zika virus inhibitors (AID 1347152;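 as to activity change, negative = inhibition: AMC fluorescence gain from cleaved Bz-Nle-KRR-AMC substrate over 15 min; top concentration of the series differs between compounds; 0% = no-inhibitor control and -100% = no-enzyme control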)). Details: Purified linked NS2B-NS3, AMC substrate fluorescence; series mostly up to 36.9 µM; activity change, negative = inhibition: at the top concentration.
Procedure, shortened: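 Linked NS2B-NS3 protease, 1 nM, in 10 mM Tris-HCl pH 8.0, 0.01% Tween 20; compounds preincubated 15 min at room temperature. Nle-KRR-AMC 10 microM (Km 18.3 µM); 15-min fluorescence change (340/450 nm) fitted to 4-parameter Hill.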
In the case of `O=C(O)c1ccc(S(=O)(=O)N(Cc2ccc(OC(F)(F)F)cc2)c2ncc(C(F)(F)F)cc2Cl)cc1`, the Potency is reported as 49.4 µM (active). For `O=S(=O)(Nc1cc(Cl)c(Oc2cnc3ccccc3c2)c(Cl)c1)c1ccc(Cl)cc1Cl`, the Potency was 13.9 µM (active). With `CC#C[C@@H](CC(=O)O)c1ccc(OCc2cccc(-c3ccc(C(F)(F)F)cc3)c2)cc1` the Potency was 12.4 µM (active). In the case of `Cc1cc(C)c2c(c1)C(N(Cc1cc(C(F)(F)F)cc(C(F)(F)F)c1)c1nnn(C)n1)CCCN2CC1CCC(C(=O)O)CC1` (centres undefined), the Potency is reported as 22.1 µM (active). In the case of `CC(C)C[C@H](C(=O)O)c1cc(-c2ccc(C(F)(F)F)cc2)cc(-c2ccc(C(F)(F)F)cc2)c1`, the Potency is reported as 9.87 µM (active). For `COc1ccc(-c2ccccc2)cc1NS(=O)(=O)c1cc(Cl)cc(Cl)c1O`, the Potency was 7.64 µM (active). In the case of `CC#C[C@@H](CC(=O)O)c1ccc(OCc2ccc(CN3CCC4(C=Cc5ccccc54)CC3)s2)cc1`, the Potency is reported as 35 µM (active). `CCCCCc1ccc(/C=C/C(=O)Nc2cc(Cl)ccc2C(=O)O)cc1` was tested, and the Potency was 8.79 µM (active). In the case of `O=C(O)c1cccc(-c2ccc(-c3cn(C(=O)N4CCCCC4Cc4ccccc4)nn3)cc2)c1` (centres undefined), the Potency is reported as 27.8 µM (active). `O=C(O)c1ccc(N2C(=O)/C(=C/c3ccc(-c4ccc([N+](=O)[O-])cc4)o3)C=C2c2ccccc2)cc1` was tested, and the Potency was 12.4 µM (active). For `Cc1noc(-c2ccc(-c3ccc(CC(=O)O)cc3)cc2)c1NC(=O)O[C@H](C)c1ccccc1Cl`, the Potency was 44.1 µM (active). `CC(C)(C)Sc1c(CC(C)(C)C(=O)O)n(Cc2ccc(Cl)cc2)c2ccc(OCc3ccc4ccccc4n3)cc12` was tested, and the Potency was 31.2 µM (active). In the case of `CC(O)(C(=O)O)C1CCC2(C)C1CCC1(C)C2CCC2C3(C)CCC(O)C(C)(COC4OC(CO)C(O)C(O)C4O)C3CCC21C` (centres undefined), the “activity change, negative = inhibition” value is reported as -9.83% (inactive). `O=C(Nc1ccc(-c2ccc(Cl)c(Cl)c2)cc1)C1=C(O)c2ccccc2S(=O)(=O)N1` was tested, and the Potency was 49.4 µM (active). For `N#Cc1ccc(N2N=C3c4ccc(C(=O)O)cc4CC[C@@H]3[C@@H]2C2CCCC2)cc1Cl`, the Potency was 8.79 µM (active). For `CCCCCCCOc1cc2c(cc1/C(C)=C/c1ccc(C(=O)O)cc1)C(C)(C)CCS2(=O)=O`, the Potency was 8.79 µM (active). With `O=C(O)c1cc(N(Cc2ccc(C3CCCCC3)cc2)C(=O)c2ccc(Oc3ccccc3)cc2)ccc1O` the Potency was 12.4 µM (active).

The compounds below were run on Zika virus NS2B-NS3 protease (unlinked complex) (assay: Confirmatory screen GU AMC qHTS for Zika virus inhibitors (AID 1347153;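 also: enzyme at 25 nM with substrate at 10 µM below its Km of 18.3 µM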)). Details: Recombinant NS2B-NS3 protease, AMC substrate fluorescence.
Procedure, shortened: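 Compounds were preincubated 15 min at room temperature with 25 nM noncovalent NS2B-NS3 protease at pH 8.0; AMC substrate added at 10 microM and 15-min fluorescence gain (340/450 nm) converted to percent inhibition, fitted 4-parameter.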
In the case of `O=C(O)c1ccc(S(=O)(=O)N(Cc2ccc(OC(F)(F)F)cc2)c2ncc(C(F)(F)F)cc2Cl)cc1`, the Potency is reported as 44.1 µM (active). `CC#C[C@@H](CC(=O)O)c1ccc(OCc2cccc(-c3ccc(C(F)(F)F)cc3)c2)cc1` was tested, and the Potency was 13.9 µM (active). For `Cc1cc(C)c2c(c1)C(N(Cc1cc(C(F)(F)F)cc(C(F)(F)F)c1)c1nnn(C)n1)CCCN2CC1CCC(C(=O)O)CC1` (centres undefined), the Potency was 22.1 µM (active). In the case of `CC(C)C[C@H](C(=O)O)c1cc(-c2ccc(C(F)(F)F)cc2)cc(-c2ccc(C(F)(F)F)cc2)c1`, the Potency is reported as 15.6 µM (active). `CC#C[C@@H](CC(=O)O)c1ccc(OCc2ccc(CN3CCC4(C=Cc5ccccc54)CC3)s2)cc1` was tested, and the Potency was 39.3 µM (active). For `CCCCCc1ccc(/C=C/C(=O)Nc2cc(Cl)ccc2C(=O)O)cc1`, the Potency was 9.87 µM (active). For `O=C(O)c1cccc(-c2ccc(-c3cn(C(=O)N4CCCCC4Cc4ccccc4)nn3)cc2)c1` (centres undefined), the Potency was 31.2 µM (active). With `Cc1noc(-c2ccc(-c3ccc(CC(=O)O)cc3)cc2)c1NC(=O)O[C@H](C)c1ccccc1Cl` the Potency was 31.2 µM (active). With `O=C(Nc1ccc(-c2ccc(Cl)c(Cl)c2)cc1)C1=C(O)c2ccccc2S(=O)(=O)N1` the Potency was 44.1 µM (active). In the case of `N#Cc1ccc(N2N=C3c4ccc(C(=O)O)cc4CC[C@@H]3[C@@H]2C2CCCC2)cc1Cl`, the Potency is reported as 15.6 µM (active). With `CCCCCCCOc1cc2c(cc1/C(C)=C/c1ccc(C(=O)O)cc1)C(C)(C)CCS2(=O)=O` the Potency was 8.79 µM (active). For `O=C(O)c1cc(N(Cc2ccc(C3CCCCC3)cc2)C(=O)c2ccc(Oc3ccccc3)cc2)ccc1O`, the Potency was 9.87 µM (active).

— PubChem BioAssay (NCATS)
Also: nearly all actives have a fitted effect of over 70% in size.
Potency is read from the fitted curve at half-maximal effect.
